Most compounds without a hit are left out; they make up all but 7.3% or so of the library.
HCV inhibitor: HCV inhibition; Potency, µM (titrated, usually from 41.8 µM), without a hit: at the top dose activity change, negative = inhibition, usual class: inhibitors; AID 651820; hit rate 3.4% among 340,000; Huh7.5.1 HCVcc-Cre infection, luciferase reporter, 44 h; active = well fitted inhibition curve with a large enough effect; inconclusive = small, poorly fitted or top-dose-only effect, or another doubt; inactive = no such curve, though single readings can be large or run the other way; also: potency is read from the fitted curve at half-maximal effect
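Seed cells (1,000/well) for 4 h; treat with compound and infect with HCVcc-Cre, moi about 0.5. Incubate 44 h, then detect luciferase activity.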
VACV mCherry inh: vaccinia inhibition (mCherry reporter). Vaccinia virus mCherry reporter infection, fluorescence. Potency, µM (series often up to 36.5 µM), inactives show top-dose activity change, negative = inhibition, hits mostly inhibitors. hit rate 0.63% among 310,000. AID 720579; calls by dose curve; tested in A549 cells; also: potency is read from the fitted curve at half-maximal effect; nearly all actives have a fitted effect of over 35% in size
HCMV inh: human cytomegalovirus inhibition; HFF cells, HCMV-luciferase reporter, 72 h; hits give low values; activity change, negative = inhibition, % at 57.5 µM; hit rate 4.5% among 410,000; in the data active = activity change below about -60%; inconclusive = no clear call, values can overlap the other calls; inactive = above about -39%
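Two-dose cell screen: HFF monolayers treated with compounds and infected with luciferase-expressing HCMV at 1 PFU/cell, 72 h at 37C, then lysed for luciferase measurement.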
VACV Venus inh: inhibitors of vaccinia virus (Venus reporter). Vaccinia virus Venus reporter expression, fluorescence. hit rate 0.46% among 330,000. AID 720580. Potency, µM (top dose mostly 36.5 µM), inactives show at the highest dose activity change, negative = inhibition, hits mostly inhibitors; calls by dose curve; tested in A549 cells; also: potency is read from the fitted curve at half-maximal effect; nearly all actives have a fitted effect of over 30% in size
FMDV antiviral: antivirals against foot and mouth disease virus; Potency, µM (series often up to 57.9 µM), for inactives: at the highest dose activity change, negative = inhibition, usual class: inhibitors; FMDV antiviral cell-based qHTS; hit rate 1.2% among 410,000; AID 1159524; calls by dose curve; tested in HEK293T cells; also: read-out not given here; potency is read from the fitted curve at half-maximal effect; nearly all actives have a fitted effect of over 45% in size
* = called active by the depositor; i = inactive; ? = inconclusive; . = no result given; [ ] = another dose, or the depositor's remark. % is scaled to controls: 0 for no effect and ±100 for the full control effect.

SMILES | HCV inhibitor | VACV mCherry inh | HCMV inh | VACV Venus inh | FMDV antiviral
O=[N+]([O-])c1ccc2c(c1)S(=O)(=O)C=C2 | . | . | . | . | 32µM*
Cc1cccc(N2CCN(C(=O)C3CCN(C(=O)c4cc5sccc5n4C)CC3)CC2C)c1 (configuration not stated) | . | -2%[7.34 µM] | -84* | -4%[7.34 µM] | ?
COc1cccc(N2CCN(c3ncnc4c3c(-c3ccccc3)cn4-c3ccc(F)cc3)CC2)c1 | . | -14% | -19 | -7% | -21%
Cc1ccc[n+](-c2nc([O-])sc2C=O)c1 | -6% | 10% | -22 | 4% | -5%
CCc1ccc(CN(C(=O)COc2c(C)cccc2C)C2CCS(=O)(=O)C2)cc1 (configuration not stated) | -21% | . | -109* | . | 14%
COc1ccc2c3c([nH]c2c1)[C@H](CO)N(C(=O)c1cccc(F)c1)CC31CCN(S(=O)(=O)c2cccs2)CC1 | . | . | -17 | . | .
C=CCNC(=O)Cc1c(OC)ccc2cc(Br)ccc12 | 10µM* | -21% | -32 | -25% | ?
COc1cc(Cn2c3ccc(NC(=O)CCc4ccccc4)cc3c(=O)n2C)ccc1F | . | ? | -19 | -30% | -23%
O=c1oc2ccccc2cc1-c1ccc(O)cc1 | ? | 0% | 70 | -18% | 25%
CCc1ccc(/C=C2\SC(=S)N(CCCC(=O)N(CCO)c3ccccc3)C2=O)cc1 | . | ? | -98* | ? | ?
O=C(c1ccccc1)C(CCC(CN1CCOCC1)C(=O)c1ccccc1)CN1CCOCC1 (configuration not stated) | 5.6µM* | . | -105* | 7.9µM* | 25µM*
Nc1nc(SCC(=O)Nc2cccc(F)c2)n[nH]1 | -1% | . | -100* | . | -6%
O=c1[nH]c2cccnc2n1-c1cccc([N+](=O)[O-])c1 | 18% | -21% | -85* | -8% | -11%
CCOC1=C2[C@@H](CN(S(=O)(=O)c3ccccc3C)[C@H]2c2ccc(Cl)cc2)[C@H]2C(=O)N(c3ccccc3)C(=O)[C@H]2C1 | . | i | -25 | -15% | -18%
OCC1(Cc2ccccc2)CCN(Cc2cnc(-c3ccc(Cl)cc3)nc2)CC1 | 10µM* | -22% | -67* | -11% | -8%
CCN=c1scc(-c2ccc(F)cc2)n1/N=C/c1ccccn1 | -12% | -7% | -88* | -8% | -14%
CCCCS(=O)(=O)CC(COc1ccccc1)OC(=O)c1ccccc1 (configuration not stated) | -1% | . | -18 | 7.9µM* | 4%
Fc1ccccc1NC(=S)N1CCN(c2ccccn2)CC1 | 19% | i | -10 | -9% | -5%
CCOc1cccc(C(=O)Nc2ccc3oc(-c4cccnc4)nc3c2)c1 | 10µM* | -11% | ? | -21% | ?
CS(=O)(=O)N1CCc2cc(-c3csc(NC(=O)Cc4ccccc4)n3)ccc21 | ? | ? | -98* | ? | .
O=C(CCS(=O)(=O)c1ccc(Br)cc1)N1CCN(Cc2ccccc2)CC1 | 3% | . | 49 | ? | ?
COc1ccc(NC(=O)C2Cc3c(-c4cccc(F)c4)ccnc3O2)cc1OC (configuration not stated) | . | -3% | -76* | -20% | 16µM*
CCOc1ccccc1NC(=O)NNC(=O)c1ccc2ccccc2c1 | 10% | -27% | -27 | -23% | 8%
CCCC(=O)N1CCC1(C)C(=O)Nc1ccc(-n2cccc2)cc1 (configuration not stated) | . | -7% | . | -1% | -14%
Cc1ccc2c(CNCCc3ccccc3)c(C(=O)O)n(Cc3ccccc3C)c2c1 | . | -25% | 27 | -23% | -20%
SMILES | HCV inhibitor | VACV mCherry inh | HCMV inh | VACV Venus inh | FMDV antiviral
Cc1cccc(CSc2ncc(Cl)c(C(=O)Nc3nc4ccc(F)cc4s3)n2)c1 | . | -15% | 13 | -12% | -9%
Cc1cc(C(=O)CSc2nc3ccccc3[nH]2)c(C)n1Cc1ccco1 | ? | -5% | -85* | -20% | -72%
O=C(N/N=C/C(Br)=C/c1ccccc1)c1cnccn1 | -8% | -21% | -61* | -25% | 25%
CC(=O)Nc1ccc(S(=O)(=O)N2CCN=C2SCc2ccc([N+](=O)[O-])cc2)cc1 | 10µM* | -11% | ? | -17% | 22µM*
CC(C)C(C)NC(=O)COc1ccc(Sc2ccc(OCC(=O)NC(C)C(C)C)cc2)cc1 (configuration not stated) | ? | -26% | -88* | -11% | ?
CCOC(=O)[C@]12Cc3cc(OC)ccc3[C@H]1N(Cc1ccccc1)C(=O)c1cc(OC)ccc12 | . | -10% | 6 | -7% | -15%
Cc1ccccc1-c1ncc(CN2CCC(CO)(CCCc3ccccc3)CC2)cn1 | ? | . | -64* | . | -30%
COc1cc(NC(=O)CC(c2cccs2)N2Cc3ccccc3C2=O)cc(OC)c1OC (configuration not stated) | . | -20% | -5 | -5% | 4%
CCCSCCCNC(=O)c1ccc2nc(Cc3ccccc3)oc2c1 | . | -7% | 12 | 3% | -9%
C#CCCC[C@@H](/C=C/C(=O)OCC)NC(=O)C(F)(F)F | . | . | 0 | . | .
CSc1ccc(CCNC(=O)c2cccc3c2C(=O)N(C2CCCCC2)C3)cc1 | 11µM* | . | . | . | -21%
CCCCCCCCCC[n+]1cccc2c3ccccc3ccc21 | 4µM* | . | -108* | . | ?
COc1cccc(-c2cc(C(=O)N3CCN(Cc4ccccc4)CC3)no2)c1 | ? | i | 23 | -14% | 14%
CCOC(=O)c1c(C)[nH]c(C)c1S(=O)(=O)N1CCCC(C(=O)N2CCN(c3cccc(Cl)c3)CC2)C1 (configuration not stated) | . | ? | -73* | ? | -29%
COc1cccc(CN(C(=O)c2ccc(C(C)(C)C)cc2)C2CCS(=O)(=O)C2)c1 (configuration not stated) | . | -12% | 15 | -12% | 3%
Cn1c(=O)n(C/C=C/c2ccccc2)c(=O)c2c1nc1n2CCN1c1ccc(F)cc1 | . | -10% | -22 | -6% | -2%
Nc1cc(=O)[nH]c(=O)n1CCCc1ccccc1 | 1% | -5% | -73* | -9% | -1%
CCC(NC(=O)Nc1ncccc1C)(C(F)(F)F)C(F)(F)F | 1% | . | 5 | -8% | -24%
CC(=O)Nc1ccc(Nc2cc(C)nc3c(-c4ccc(Cl)cc4)cnn23)cc1 | ? | ? | -70* | -23% | 11%
O=C(O)C1CCCN1c1ncnc2ccccc12 (configuration not stated) | 5% | i | 11 | -6% | .
CCc1c(C)sc(NC(=O)c2cc(-c3ccc(O)cc3)on2)c1C#N | ? | i | -61* | -10% | -5%
COc1ccc(/C=C2\SC(=O)N(CCNC(=O)Cc3coc4cc(C)ccc34)C2=O)cc1OC | 13µM* | . | -99* | . | 40µM*
Cc1ccc(C(O)(C(=O)NN(C(=O)c2ccccc2)c2ccccc2)c2ccc(C)cc2)cc1 | 4% | -14% | 29 | 2% | 8%
Oc1[nH]c2ccccc2c1N=Nc1c(F)c(F)c(Cl)c(F)c1F | 0% | . | -97* | . | -5%
Cc1cc(F)ccc1NC(=O)Cn1c(C)csc1=O | -18% | . | 26 | . | -16%
